# From PubChem BioAssay AID488832 (National Center for Advancing Translational Sciences (NCATS), 2010)
# Records with an inconclusive call do not appear. Calls of active or inactive are those of the source. Calls come from the whole dose curve; as a rule, active = well fitted activation curve with a large enough effect; inconclusive = small, poorly fitted or top-dose-only effect; inactive = no such curve, though single readings can be large or run the other way.
# Experiment: Confirmation Concentration-Response Assay for Enhancers of SMN2 Splice Variant Expression for Further Probe SAR
# Conditions: HEK293 SMN2 exon7-luciferase splicing reporter, luminescence, 30-36 h; series mostly up to 46.1 µM
# From the text: NIH Chemical Genomics Center [NCGC] NIH Molecular Libraries Probe Production centers Network [MLPCN] MLPCN Grant: R03 MH084179-01 Assay Submitter (PI): Elliot Androphy NCGC Assay Overview: Spinal muscular atrophy (SMA) is caused by insufficient levels of the survival motor neuron protein SMN. The SMN locus on chromosome 5q13 contains two inverted copies of SMN called SMN1 and SMN2 which are 99% identical at the amino acid level. SMN1 is a fully functional protein and SMN2 skips exon 7 90% of the time. Skipping of exon 7 produces non-functional protein product. 10% of the SMN2 protein includes exon 7 and is fully functional. In the SMA disease state, mutations in the SMN1 locus are the cause of the disease state. Because only 10% of SMN2 is of the fully functional form, it is not sufficient to overcome the deficiency produced by the loss of the SMN1 product. A therapy that either increase the amount of SMN2 product made or to increase the inclusion of exon 7 has been proposed for the treatment of SMA. We have designed an assay to identify small molecules that can increase the amount of functional SMN2 product by appending a luciferase reporter gene after the native SMN2 gene, such that inclusion of exon 7 in the expressed product places the luciferase sequence in frame, thus generating functional luciferase enzyme.
# NCGC Assay Protocol Summary: This screen utilizes a luciferase reporter gene assay, combining the promoter with the major portion of the native SMN2 cDNA (exons 1 -7, intron 8 , exon 8 fused to luciferase) stably expressed in HEK293 cells. Compounds that increase luciferase signal presumably enhance expression of the functional SMN2 splice variant. Passaging media contained DMEM w/ glutamax (+phenol red) 10% FCS, 1x pen/strep, 200 ug/ml hygro, 1x sodium pyruvate. Assay media contained DMEM w/ glutamax (-phenol red) 10% FCS, 1x pen strep, 1x pyruvate Sequence, Parameter, Value, Description (1) Cells, 5 uL, 2000 cells/well, 1536 TC treated White solid bottom plate (2) Time, 10-12 hours, 37C 5% CO2 (3) Compound, 23 nl, MLSMR Library (4) Control Compound, 23 nL, Sodium butyrate st 4.5mM (final) conc (5) Time, 30-36 hours, 37C 5% CO2 (6) Reagent, 3 ul, One Glo (TM) from Promega (7) Time, 5-15 minutes, Room temp (8) Detector, Viewlux: luminescent read, 60 second integration, high speed 2x binning Keywords: Spinal muscular atrophy, SMA, SMN2, high throughput screening, MLSMR, MLPCN, NIH Roadmap, qHTS and NCGC
row,Compound,Potency
1,CN(C)c1cccc(-c2ccnc(N3CCC(C(N)=O)CC3)n2)c1,0.688 µM (active)
2,O=C(O)C1CCN(c2ncc(-c3ccc4c(c3)OCCCO4)s2)CC1,0.0087 µM (active)
3,Cc1ccc(-c2cnc(N3CCC(C(N)=O)CC3)s2)cc1,0.0688 µM (active)
4,CCOC(=O)C1CCN(c2ncc(-c3ccc4c(c3)OCCCO4)s2)CC1,0.0274 µM (active)
5,Cc1cnc(N2CCC(C(N)=O)CC2)nc1-c1cccc(N(C)C)c1,inactive
6,CS(=O)(=O)c1ccc(-c2csc(N3CCC(C(N)=O)CC3)n2)cc1,inactive
7,COc1ccc(-c2cnc(N3CCC(C(N)=O)CC3)s2)cc1OC,7.72 µM (active)
8,NC(=O)C1CCN(c2nc(-c3ccc(N4CCCCC4)nc3)cs2)CC1,3.45 µM (active)
9,NC(=O)C1CCN(c2ncc(-c3cccc(N4CCCC4)c3)s2)CC1,0.345 µM (active)
10,CN(C)c1cccc(-c2cc(N3CCC(C(N)=O)CC3)ncn2)c1,4.87 µM (active)
11,NC1CCN(c2nc(-c3ccc(Br)cc3)cs2)CC1,1.94 µM (active)
12,NC(=O)C1CCN(c2ncc(Br)cn2)CC1,inactive
13,NC(=O)C1CCN(c2nc(-c3ccc(OC(F)(F)F)cc3)cs2)CC1,3.07 µM (active)
14,CN(C)c1cccc(-c2nc(N3CCC(C(N)=O)CC3)ncc2F)c1,0.345 µM (active)
15,CC(C)Oc1cccc(-c2csc(N3CCC(C(N)=O)CC3)n2)c1,0.688 µM (active)
16,Cc1cccc(-c2csc(N3CCC(C(N)=O)CC3)n2)c1,15.4 µM (active)
17,CC(=O)C1CCN(c2ncc(-c3ccc4c(c3)OCCCO4)s2)CC1,inactive
18,NC(=O)C1CCN(c2ncc(-c3cccc(N4CCOCC4)c3)s2)CC1,1.94 µM (active)
19,CC(=O)NC1CCN(c2nc(-c3ccc(Br)cc3)cs2)CC1,inactive
20,N#Cc1cccc(-c2csc(N3CCC(C(N)=O)CC3)n2)c1,inactive

row,Compound,Potency
1,NC(=O)C1CCN(c2nnc(-c3ccc4c(c3)OCCCO4)s2)CC1,0.0972 µM (active)
2,O=C(Nc1ccccc1)C1CCN(c2ncc(-c3ccc4c(c3)OCCCO4)s2)CC1,0.0487 µM (active)
3,NC(=O)C1CCN(c2nccc(-c3ccc(Br)cc3)n2)CC1,0.244 µM (active)
4,NC(=O)C1CCN(c2ncc(-c3ccc4c(c3)OCO4)s2)CC1,0.0487 µM (active)
5,CN(C)c1cccc(-c2ncnc(N3CCC(C(N)=O)CC3)n2)c1,0.772 µM (active)
6,CC(C)(C)c1ccc(-c2csc(N3CCC(C(N)=O)CC3)n2)cc1,2.74 µM (active)
7,O=C(NCc1ccccc1)C1CCN(c2nc(-c3ccc(Br)cc3)cs2)CC1,inactive
8,CC(C)(C)OC(=O)NC1CCN(c2nc(-c3ccc(Br)cc3)cs2)CC1,inactive
9,CSc1ccc(-c2cnc(N3CCC(C(N)=O)CC3)s2)cc1,0.031 µM (active)
10,N#Cc1ccccc1-c1csc(N2CCC(C(N)=O)CC2)n1,inactive
11,NC(=O)C1CCN(c2ncc(Br)s2)CC1,inactive
12,CN(C)c1cccc(-c2cnc(N3CCC(c4ncc[nH]4)CC3)s2)c1,3.45 µM (active)
13,NC(=O)C1CCN(c2ncc(-c3ccc(Cl)cc3)s2)CC1,0.137 µM (active)
14,NC(=O)C1CCN(c2nc(-c3cccc4sc5ccccc5c34)cs2)CC1,13.7 µM (active)
15,NC(=O)N1CCN(c2nc(-c3ccc(Br)cc3)cs2)CC1,13.7 µM (active)
16,NC(=O)C1CCN(c2nc(-c3ccc4c(c3)OCCCO4)cs2)CC1,0.487 µM (active)
17,O=C(NCCCc1ccccc1)C1CCN(c2nc(-c3ccc(Br)cc3)cs2)CC1,inactive
18,NC(=O)C1CCN(c2nc(-c3ccc(Oc4ccccc4)cc3)cs2)CC1,4.34 µM (active)
19,CNC(=O)C1CCN(c2nc(-c3ccc(Br)cc3)cs2)CC1,4.87 µM (active)
20,NC(=O)C1CCN(c2nc(-c3ccc(Cl)cc3)cs2)CC1,1.09 µM (active)
